From the antibiotic and cytotoxicity screens of Wong et al. (2023)
The whole screen tested about 39,000 compounds, of which about 3,300 (8.5%) were called active. The full list was thinned out, with actives kept by preference.

test system: HepG2; experiment: cytotoxicity call (relative viability < 0.9); settings: 10 µM

| Structure (SMILES) | cytotoxicity call |
| --- | --- |
| CN1C=C(C(=O)OCCS(C)(=O)=O)C(C(=O)OCCS(C)(=O)=O)=CC(CCCO)=C[C@@H]1C1CC1 | inactive |
| Oc1ccc(C=Cc2cc(O)cc(O)c2)cc1 | inactive |
| C[C@H](CO)N1C[C@H](C)[C@H](CN(C)C(=O)CCC(F)(F)F)OCCCC[C@H](C)Oc2ccc(NC(=O)Cc3ccccc3)cc2C1=O | inactive |
| CN1C(=O)c2cc(NC(=O)Nc3ccccc3F)ccc2OC[C@H]2O[C@@H](CC(=O)NCc3ccc(-c4ccccc4)cc3)CC[C@@H]21 | inactive |
| C[C@@H]1CCCCO[C@H](CN(C)S(C)(=O)=O)[C@H](C)CN([C@@H](C)CO)C(=O)c2cc(N(C)C)ccc2O1 | inactive |
| C[C@@H]1CCCCO[C@@H](CN(C)C(=O)CCCN(C)C)[C@@H](C)CN([C@H](C)CO)C(=O)c2cc(N(C)C)ccc2O1 | inactive |
| COc1ccc(CN(C)C[C@H]2Oc3ccc(NC(=O)Nc4cccc5ccccc45)cc3CC(=O)N([C@H](C)CO)C[C@H]2C)cc1 | active |
| COc1ccc(CN(C)C[C@H]2Oc3ccc(NC(=O)Nc4ccc(C(F)(F)F)cc4)cc3CC(=O)N([C@@H](C)CO)C[C@H]2C)cc1 | active |
| Cc1cc(C(=O)Nc2cccc3c2O[C@@H](CN(C)Cc2ccncc2)[C@H](C)CN([C@H](C)CO)C3=O)n(C)n1 | inactive |
| C[C@H]1CCCCO[C@H](CN(C)Cc2ccc3c(c2)OCO3)[C@@H](C)CN([C@@H](C)CO)C(=O)c2cc(NS(=O)(=O)c3ccc(Cl)cc3)ccc2O1 | inactive |
| CCS(=O)(=O)Nc1ccc2c(c1)C(=O)N(C)[C@@H]1CC[C@H](CC(=O)N3CCN(C)CC3)O[C@@H]1CO2 | inactive |
| C[C@H](CO)N1C[C@H](C)[C@@H](CN(C)Cc2ccc(C(=O)O)cc2)OCc2ccccc2-c2c(n(C)c3ccccc23)C1=O | inactive |
| O=C1O[C@@H](c2ccccc2)[C@@H](c2ccccc2)N2[C@@H](c3ccc(O)cc3)[C@]3(C(=O)Nc4ccc(C#CC5=CCCCC5)cc43)[C@@H](C(=O)NC[C@H](O)c3ccccc3)[C@H]12 | inactive |
| Cc1ccc(S(=O)(=O)N(C)C[C@@H]2OCCCC[C@H](C)Oc3ccc(NS(=O)(=O)c4ccc(F)cc4)cc3C(=O)N([C@H](C)CO)C[C@H]2C)cc1 | inactive |
| Cc1ccc(S(=O)(=O)Nc2ccc3c(c2)C(=O)N([C@H](C)CO)C[C@@H](C)[C@H](CN(C)Cc2ccc(C(F)(F)F)cc2)O3)cc1 | active |
| CCCNC(=O)C[C@@H]1CC[C@@H]2[C@@H](COc3ccc(NC(=O)c4ccc5c(c4)OCO5)cc3C(=O)N2C)O1 | inactive |
| C[C@@H]1CN([C@@H](C)CO)C(=O)c2c(c3ccccc3n2C)-c2ccccc2CO[C@H]1CN(C)C(=O)c1ccc(F)cc1 | inactive |
| CO[C@@H]1CN(C)C(=O)c2ccc(NC(=O)c3ccccc3)cc2OC[C@H](C)N(C(=O)CN(C)C)C[C@@H]1C | inactive |
| CCS(=O)(=O)NCC[C@H]1CC[C@H](NC(=O)Cc2ccccn2)[C@@H](CO)O1 | inactive |
| C[C@@H]1CN([C@@H](C)CO)C(=O)c2cc(NC(=O)Nc3ccccc3)ccc2O[C@@H]1CN(C)Cc1ccc(C(=O)Nc2ccccc2N)cc1 | active |
| C[C@@H]1CCCCO[C@@H](CN(C)Cc2ccc(C(F)(F)F)cc2)[C@@H](C)CN([C@H](C)CO)C(=O)c2cc(NC(=O)CCCN(C)C)ccc2O1 | inactive |
| C[C@@H]1O[C@@H](OC[C@H]2O[C@@H](OCCc3ccccc3)[C@H](O)[C@@H](O)[C@@H]2O)[C@H](O)[C@H](O)[C@H]1O | inactive |
| CC(=O)N(C)C[C@@H]1Oc2cc(C#CCN(C)C)ccc2S(=O)(=O)N([C@@H](C)CO)C[C@H]1C | inactive |

| Structure (SMILES) | cytotoxicity call |
| --- | --- |
| COc1ccc(C#Cc2ccc3c(c2)O[C@H](CN(C)C(C)=O)[C@@H](C)CN([C@@H](C)CO)S3(=O)=O)cc1 | inactive |
| C[C@H](O)C#Cc1ccc2c(c1)O[C@@H](CN(C)C)[C@@H](C)CN([C@@H](C)CO)S2(=O)=O | inactive |
| C[C@@H]1CCCCO[C@@H](CN(C)C(=O)Nc2ccccc2)[C@@H](C)CN([C@H](C)CO)C(=O)c2cc(NC(=O)Nc3ccc(C(F)(F)F)cc3)ccc2O1 | active |
| C[C@@H]1CN([C@H](C)CO)C(=O)Cc2cc(NC(=O)C3CCCCC3)ccc2O[C@@H]1CN(C)Cc1ccc(C(=O)Nc2ccccc2N)cc1 | active |
| CN1CC(=O)NC1=O | inactive |
| COc1ccc(NC(=O)N2C[C@@H](O)COC[C@H]3O[C@@H](CC(=O)NCc4ccccc4OC)CC[C@@H]32)cc1 | inactive |
| COc1ccc2c3c(n(c2c1)C)[C@H](CO)N(C[C@]13CCN(CC1)C(=O)c1ccncc1)C(=O)C1CCOCC1 | inactive |
| Nc1ncnc2c1c(I)cn2[C@H]1O[C@@H](CO)[C@@H](O)[C@@H]1O | active |
| O=C(O)CCC(=O)Nc1ccccn1 | inactive |
| C[C@@H]1CCCCO[C@@H](CN(C)C(=O)Nc2cccc3ccccc23)[C@H](C)CN([C@H](C)CO)C(=O)c2cc(NS(=O)(=O)c3ccccc3)ccc2O1 | active |
| C[C@H]1CN([C@@H](C)CO)C(=O)Cc2cc(NC(=O)Cn3cnnn3)ccc2O[C@H]1CN(C)S(=O)(=O)c1cccs1 | inactive |
| NC(=O)c1ccc2nc(-c3ccc(C4(N)CCC4)cc3)c(-c3ccccc3)n2n1 | inactive |
| CC(C)C#Cc1ccc2c(c1)O[C@@H](CN(C)C(=O)Cc1ccccn1)[C@@H](C)CN([C@@H](C)CO)S2(=O)=O | inactive |
| C[C@H](CO)N1C[C@H](C)[C@H](CN(C)C(=O)Cc2ccccc2)OCCCC[C@H](C)Oc2ccc(NS(=O)(=O)c3cccs3)cc2C1=O | inactive |
| C[C@H](NC(=O)[C@@H]1CCCC[C@H]1C(=O)O)c1ccccc1.C[C@H](NC(=O)[C@H]1CCCC[C@H]1C(=O)O)c1ccccc1 | inactive |
| C[C@]1(C(=O)NCC(F)(F)F)c2ccccc2C(=O)N(Cc2cc(C(F)(F)F)cc(C(F)(F)F)c2)[C@H]1c1ccc(CO)cc1 | inactive |
| C[C@H]1CN([C@@H](C)CO)C(=O)c2cc(NS(=O)(=O)c3cn(C)cn3)ccc2O[C@@H]1CN(C)CC1CCCCC1 | inactive |
| CCCCc1oc2ccc(NS(C)(=O)=O)cc2c1C(=O)c1ccc(OCCCN(CCCC)CCCC)cc1 | active |
| COc1cc(/C=C/C(=O)NCCCNC(=O)/C=C/c2cc(OC)c(OC)c(OC)c2)cc(OC)c1OC | inactive |
| CC(C)(C)[S@@](=O)N1Cc2cc(C(=O)N3CCCCC3)nc(-c3cccc(-c4ccc(F)cc4)c3)c2[C@H]1CCO | inactive |
| C[C@H]1CN([C@@H](C)CO)S(=O)(=O)c2ccc(C#Cc3ccccc3F)cc2O[C@H]1CN(C)C(=O)Cc1ccncc1 | inactive |
| CC(C)NC(=O)N(C)C[C@@H]1Oc2cc(-c3ccccc3F)ccc2S(=O)(=O)N([C@H](C)CO)C[C@@H]1C | inactive |
| COc1ccc(S(=O)(=O)N(C)C[C@H]2Oc3ccc(NS(=O)(=O)c4cccs4)cc3C(=O)N([C@H](C)CO)C[C@@H]2C)cc1 | inactive |

| Structure (SMILES) | cytotoxicity call |
| --- | --- |
| CC(C)=CCCC(C)(O)C1CC=C(C)CC1 (configuration not stated) | active |
| COc1cc(F)c(F)c(Nc2ccc(I)cc2F)c1NS(=O)(=O)C1(C[C@H](O)CO)CC1 | inactive |
| C[C@@H]1CCCCO[C@@H](CN(C)C(=O)NC2CCCCC2)[C@H](C)CN([C@H](C)CO)C(=O)c2cc(NS(=O)(=O)c3ccc(Cl)cc3)ccc2O1 | inactive |
| COc1ccc(-c2cn(CCNC(=O)[C@@H](NS(=O)(=O)c3ccc(C)cc3)C(C)C)nn2)cc1OC | inactive |
| CC(C)NC(=O)Nc1ccc2c(c1)C(=O)N([C@@H](C)CO)C[C@H](C)[C@@H](CN(C)Cc1ccc(C(=O)O)cc1)O2 | inactive |
| C[C@H]1CN([C@@H](C)CO)C(=O)Cc2cc(NC(=O)Nc3cccc4ccccc34)ccc2O[C@H]1CN(C)Cc1ccc(C(F)(F)F)cc1 | active |
| C[C@@H]1CN([C@H](C)CO)C(=O)Cc2cc(NC(=O)Nc3ccc(F)cc3)ccc2O[C@@H]1CN(C)C(=O)Nc1ccc(C(F)(F)F)cc1 | inactive |
| COc1ccc(C)c2c1CCCC2=O | inactive |
| COc1ccc2c3c([nH]c2c1)[C@H](CO)N(C[C@]13CCN(CC1)C(=O)c1ccccc1F)C(=O)Nc1ccc(cc1)F | inactive |
| C[C@@H]1CCCCO[C@@H](CN(C)S(=O)(=O)c2ccc(Cl)cc2)[C@H](C)CN([C@@H](C)CO)C(=O)c2cc(NC(=O)Nc3ccc4c(c3)OCO4)ccc2O1 | inactive |
| CCS(=O)(=O)N1CCNCC1 | inactive |
| Cc1ccc(S(=O)(=O)[N-]Cl)cc1.[Na+] | inactive |
| C[C@@H]1CN([C@@H](C)CO)C(=O)c2cc(NC(=O)Nc3ccc(C(F)(F)F)cc3)ccc2O[C@@H](C)CCCCO[C@H]1CN(C)S(=O)(=O)c1cn(C)cn1 | inactive |
| C[C@@H]1CN([C@@H](C)CO)C(=O)c2cc(NC(=O)CCCN(C)C)ccc2O[C@@H]1CN(C)Cc1ccc(Oc2ccccc2)cc1 | active |
| C[C@H](CO)N1C[C@H](C)[C@@H](CN(C)Cc2ccc(C(=O)Nc3ccccc3N)cc2)Oc2ccc(NC(=O)CCC(F)(F)F)cc2CC1=O | inactive |
| Cc1ccc(S(=O)(=O)Nc2ccc3c(c2)C(=O)N([C@H](C)CO)C[C@H](C)[C@H](CN(C)C(=O)Nc2ccc(F)cc2)OCCCC[C@H](C)O3)cc1 | inactive |
| C[C@@H]1CN([C@H](C)CO)C(=O)c2cc(NS(=O)(=O)c3ccc(Cl)cc3)ccc2O[C@@H]1CN(C)Cc1ccc(-c2ccccc2)cc1 | active |
| COc1ccc(C#Cc2ccc3c(c2)O[C@H](CN(C)C(C)=O)[C@H](C)CN([C@H](C)CO)S3(=O)=O)cc1 | inactive |
| C[C@H](CO)N1C[C@H](C)[C@@H](CN(C)S(=O)(=O)c2ccc(Cl)cc2)Oc2ccc(N(C)C)cc2CC1=O | inactive |
| C[C@@H]1CN([C@H](C)CO)C(=O)c2cc(NC(=O)Nc3ccccc3)ccc2O[C@@H](C)CCCCO[C@@H]1CN(C)Cc1ccc2c(c1)OCO2 | inactive |
| Cc1noc(C)c1S(=O)(=O)Nc1ccc2c(c1)C(=O)N([C@@H](C)CO)C[C@@H](C)[C@@H](CN(C)CC1CCCCC1)OCCCC[C@@H](C)O2 | inactive |
